In PubChem BioAssay AID1259343 (VanderVen Lab, College of Veterinary Medicine, Cornell …, 2017) one finds inhibition data, which are given here for 102 compounds.

The campaign covered roughly 6,200 compounds. About 2,900 (47%) were called active. No stated cut-off is given here; in the data, active means inhibition above about 50%; inactive means the rest. So high a share suggests a set chosen from earlier hits. Some of the results follow.

This assay can be described thus: Mycobacterium tuberculosis growth inhibition, primary screen (AID 1259343). The conditions noted are these: inhibition: at 10 µM, stronger effect = higher value; outcome: 10 uM.
In general, inhibition refers to the drop in the measured response relative to a control, in per cent. In the case of `CCOC(=O)c1sc(NN=C(C#N)C#N)c(C(=O)OCC)c1C`, the inhibition is 27.2% (inactive).
To `COc1cc(OC)c(C2=CCN(C(=O)CC3CCCC3)CC2)c(OC)c1` belongs 5.97% (inactive).
To `N#Cc1cccc(CN2CCN3C(C(=O)NCCCc4ccccc4)=COC3=NC2=O)c1` belongs 89.4% (active); to `N#Cc1ccc(CON=Cc2ccccc2OC(F)F)cc1`, 52.2% (active).
`c1cncc(COC2CCCN(Cc3nc(-c4ccc5c(c4)OCO5)no3)C2)c1` (configuration not stated): the inhibition is 75.8% (active).
To `COc1cccc(C(C)N(C)Cc2nc(COc3ccccc3)no2)c1` (configuration not stated) belongs 71.8% (active).
To `CC(=O)c1cc(CN2CCOC(CCCc3ccccc3)C2)cs1` (configuration not stated) belongs 28.9% (inactive); to `Brc1ccc2nc(CSc3nc4ccccc4s3)cn2c1`, “inactive”.
As to `O=C(NCc1ccc(Cl)cc1)c1c(O)nc2sccn2c1=O`, the inhibition was 81.1% (active).
To `O=C(CC1CCCO1)NCc1cccc(OCc2ccccc2)c1` (configuration not stated) belongs 39.5% (inactive); to `CCCc1nnc(-c2cc3ccccc3n2C)o1`, 69% (active); to `CC(C)(CNC(=O)Nc1nc2c(s1)CCCC2)c1cccs1`, 1.49% (inactive).
To `Clc1cc(Br)ccc1Oc1ncnc2sccc12` belongs 70.4% (active); to `CCOc1cc(C=Nn2c(C)csc2=NC(C)C)ccc1O`, 18.4% (inactive).
To `CCCCNC(=O)c1ccc(C)c(OCC)c1` belongs -17.8% (inactive); to `CC(C)COc1ccc(NC(=O)c2ccnnc2)cc1Cl`, 50.1% (active); to `O=S(=O)(NCCCNS(=O)(=O)c1ccc(Cl)cc1)c1ccc(Cl)cc1`, -18.2% (inactive).
Regarding `NCCOc1ccc(C23CC4CC(CC(C4)C2)C3)cc1`, the inhibition is -5.79% (inactive).
With `O=C(c1ccc(Oc2ccccc2)cc1)C1CCCN(C(=O)c2ccc3nccnc3c2)C1` (configuration not stated) the figure was 56% (active); with `CCc1ccc(N2C(=O)C3N=NN(Cc4nc(-c5cccc(Cl)c5)oc4C)C3C2=O)cc1` (configuration not stated), 83.4% (active).
To `CCN1CCc2c(sc(NC(=O)c3ccco3)c2-c2nc3ccccc3s2)C1` belongs 87.1% (active); to `CC(=NN=c1sc2ccccc2n1C)c1ccccc1Br`, 11.9% (inactive).
To `O=C(CSC(F)(F)F)Nc1cnn(-c2ccccc2)c1` belongs 63.6% (active).
For the compound `CC(=O)O[C@H]1C[C@@H](OC(C)=O)C(C)(C)C2C[C@@H](OC(C)=O)[C@]3(C)C(CC[C@@]4(C)[C@H](c5ccoc5)C(=O)[C@H]5O[C@]543)[C@]21C` (some centres not stated), the inhibition was 36.2% (inactive).
With `O=C(NCCc1ccco1)c1ccc(C2SCCS2)cc1` the figure was 77.9% (active); with `FC(F)(F)c1cc(Cl)c2nnc(SCCN3CCSCC3)n2c1`, -6.99% (inactive); with `O=C(Nc1ccc(SC2CCCC2)cc1)c1ccc(=O)[nH]c1`, 53.3% (active).
To `CCCCOc1cccc2c1CCN(CC)C2=O` belongs -1.17% (inactive); to `CC(=O)O[C@H]1CC[C@@]2(C)C(=CC[C@@H]3[C@H]2CC[C@]2(C)C(c4cccnc4)=CC[C@@H]32)C1`, 27.2% (inactive); to `C=CCSc1nnc(-c2cc(Br)ccc2N)c(=O)[nH]1`, 76.5% (active).
To `CN(CCC#N)c1ccc(C=NNC(N)=S)cc1` belongs 29.2% (inactive); to `CN1C(=CC=NN=c2sc3ccccc3n2C)C(C)(C)c2ccccc21`, 4.19% (inactive); to `O=C(NC1CCCCCC1)c1ccco1`, 55.1% (active).
Consider `N[C@@H](CCCCNC(=O)c1cccnc1)C(=O)NNc1ccc(Cl)cc1`, for which the inhibition is 95.5% (active).
With `Cc1ccnc(N2CCN(c3ncnc4scc(-c5ccc(F)cc5)c34)CC2)c1`, the inhibition is 3.93% (inactive).
`CC1Oc2ccccc2OC1C(=O)NCCOc1ccc2ccccc2c1` (configuration not stated): the inhibition was 29.2% (inactive).
To `CCc1c(C)nc(-n2nc(C)cc2NC(=O)Cc2ccc(OC)cc2)[nH]c1=O` belongs 99.1% (active); to `Cn1cnnc1SCC(=O)Nc1ccc2c(c1)OC(F)(F)O2`, 16.7% (inactive).
Consider `CN[C@H]1C[C@@H](N)[C@H](O)[C@@H](O[C@@H]2O[C@H](CO)[C@@H]3OC4(O[C@@H]3[C@@H]2O)O[C@H](C(N)CO)[C@H](O)[C@H](O)[C@H]4O)[C@@H]1O` (some centres not stated), for which the inhibition is 41.3% (inactive).
On to `CC1Oc2ccccc2C=C1/C=N\Nc1nc2ccccc2[nH]1` (configuration not stated), for which the inhibition was 94.2% (active).
To `Cc1cc(Cl)ccc1Oc1ncccc1C#N` belongs 33.1% (inactive); to `COc1ccc(C(C)NC(=O)Cc2ccccc2Cl)cc1F` (configuration not stated), 74.1% (active).
On to `O=[N+]([O-])c1ccccc1NN=C1CCCCc2ccccc21`, for which the inhibition is 5.1% (inactive).
To `CCCc1cc(=O)[nH]c(-n2nc(C)cc2NC(=O)c2ccccc2[N+](=O)[O-])n1` belongs 101% (active).
With `Cc1ccc(OCC(O)Cn2nnc3ccccc3c2=O)cc1` (configuration not stated) the figure was 35% (inactive); with `O=[N+]([O-])c1cc(NS(=O)(=O)c2cc(Cl)cc(Cl)c2)ccc1Cl`, 21.6% (inactive); with `CCOc1ccc(-n2c(C)cc(C(=O)COc3cccc(-n4cnnn4)c3)c2C)cc1`, 89.6% (active).
To `COc1ccc(Cc2[nH]n3c(=O)cc(C)nc3c2-c2ccccc2)cc1` belongs 37.9% (inactive).
For the compound `COc1ccc(-n2nc3ccc(N)cc3n2)cc1`, the inhibition is -45% (inactive).
To `O=C(NC(=S)NCc1ccccc1)C1CCCCC1` belongs -4.74% (inactive); to `Cc1ccc(C(=O)C(C#N)C(=O)C2CCCC(C(F)(F)F)C2)s1` (configuration not stated), 101% (active); to `CC(C)CCc1nc(N2CCNCC2)c2cnn(-c3cccc(Cl)c3)c2n1`, 41.8% (inactive).
Consider `CN(Cc1ccc(Br)s1)Cn1ncc2c([nH]c3ccccc32)c1=O`, for which the inhibition is -13.5% (inactive).
With `O=C1C2=C(Nc3ccccc3SC2c2cccs2)c2ccccc21` (configuration not stated), the inhibition was 21.4% (inactive).
To `CC1=NN(c2ccc(Cl)cc2)C(=O)C12Cc1ccccc1N1CCCCC12` (configuration not stated) belongs 19.5% (inactive).
With `c1ccc(-c2nc3c(ccc4ccccc43)[nH]2)cc1` the figure was 89.8% (active); with `CCOC(=O)c1nnc2n(c1=O)CCN2c1ccc(OC)cc1`, 31.9% (inactive).
With `Cc1cc(=O)[nH]c(-n2nc(-c3cccs3)cc2NC(=O)C2CC2)n1` the figure was 2.59% (inactive).
Take `N#CC1(C(=O)Nc2nc(-c3ccc(Cl)s3)cs2)CCCC1`: the inhibition was 89.1% (active).
With `CCCCN(C)C1=CC2=CC(=C(C#N)C#N)CCC2CC1` (configuration not stated) the figure was 45.5% (inactive).
Turning to `COc1ccc(C2=NOC(CNCc3cccc(F)c3)C2)cc1` (configuration not stated), the inhibition is 76.2% (active).
In the case of `O=S(=O)(Nc1ccc(OC(F)F)c(Cl)c1)c1ccc(Cl)c(Cl)c1`, the inhibition is -2.94% (inactive).
For the compound `Clc1cc(CSc2nnnn2C2CCCC2)cc2c1OCCO2`, the inhibition is -23.6% (inactive).
To `Cc1cc(=O)[nH]c(-n2nc(C)cc2N)n1` belongs 101% (active); to `CC(C)OC(=O)c1ccc(COc2ccc(C(C)(C)C)cc2)o1`, 75.8% (active).
With `O=S(Cc1cccc(C(F)(F)F)c1)Cc1ccc(Cl)cc1Cl` (configuration not stated) the figure was 42.1% (inactive); with `O=c1c(NCCc2ccccc2)nccn1-c1ccccc1`, 23.1% (inactive); with `O=[N+]([O-])c1cc(S(=O)(=O)Nc2ccc(Br)cc2)ccc1Cl`, 66.2% (active).
With `CCOC(=O)C(=O)N1CCC(CCc2ccccc2)CC1` the figure was 90.7% (active).
With `Cc1ccc(CNS(=O)(=O)Cc2ccc(F)cc2)cc1F`, the inhibition is 29.8% (inactive).
As to `CC(NCC1(c2ccccc2)CCCC1)c1nnc(-c2ccccc2)o1` (configuration not stated), the inhibition was -0.11% (inactive).
With `N#CC(=Cc1ccc([N+](=O)[O-])o1)C(=O)NCc1ccco1` the figure was 49.5% (inactive).
`CC(C)(C)C1CCc2sc(C(=O)O)cc2C1` (configuration not stated): the inhibition is -46.9% (inactive).
Take `CC(C)(C)C(=O)Nc1nnc(-c2ccc3c(c2)CCCC3)o1`: the inhibition was 92.3% (active).
With `NC(=O)c1ccccc1OCc1ccccc1C(F)(F)F` the figure was 42.9% (inactive); with `CCCc1cc(=O)oc2cc(OC(C)C)c(Cl)cc12`, 23.5% (inactive).
To `COc1ccc2c(CC(=O)Nc3nc(CN4CCCCC4)cs3)coc2c1` belongs 26.5% (inactive).
With `Cc1cccc(-c2ccc(NC(=O)C3CCN(C(=O)CC4CCCC4)CC3)cc2)c1` the figure was 89.3% (active); with `COc1ccccc1NC(=O)N(Cc1ccsc1)C1CC1`, 16% (inactive); with `O=C(Nc1ccc(-n2cccn2)nc1)C1CCCC(C(F)(F)F)C1` (configuration not stated), 7.71% (inactive).
Regarding `CCN(CC)c1cc(C)nc(Nc2ccc(NC(=O)c3cccc4ccccc34)cc2)n1`, the inhibition is 93.6% (active).
With `O=C(c1ccco1)N1CCC(CCc2ccc(-c3ccccc3)cc2)CC1` the figure was 81% (active).
As to `Cc1ccc(-c2nnc(SCC(=O)c3ccc4c(c3)OCO4)n2C)cc1`, the inhibition is 89.8% (active).
To `CCNC(=O)Cc1csc(SCc2ccc(C)cc2)n1` belongs 72.3% (active); to `Cc1cccc(C(=O)N2N=C(c3ccccc3)CC2(O)C(F)(F)F)c1O` (configuration not stated), 49.1% (inactive).
With `CC1=C(C)C(=O)C(CCCCC#CCCCC#CCO)=C(C)C1=O`, the inhibition is 84.5% (active).
With `Cc1cc(=O)[nH]c(-n2nc(C)cc2NC(=O)COc2ccc(F)cc2)n1` the figure was 99.8% (active); with `c1ccc(-c2noc(CN3CCCC(c4ccccc4)C3)n2)cc1` (configuration not stated), “inactive”.
To `CCN(CC)CCNC(=O)c1cc(NC(=O)Nc2cccc(Br)c2)ccc1N1CCCCC1` belongs 39.5% (inactive); to `Cc1nccc(-c2ccc(NC(=O)/C=C/c3csc(C)n3)cc2)n1`, 86.2% (active); to `COc1ccc(Nc2nc3cc(Cl)ccc3o2)cc1Cl`, 21.2% (inactive).
With `COc1cccc(C2Oc3ccccc3C3CC(c4ccc5c(c4)OCCO5)=NN32)c1` (configuration not stated) the figure was 103% (active); with `O=C1C(=Cc2ccc(N3CCCCC3)cc2)COc2ccccc21`, 53% (active); with `O=S(=O)(c1cc(Br)ccc1Br)N1CCC1c1ccccc1` (configuration not stated), 77.1% (active).
For the compound `CN(CC(=O)c1cccc(Br)c1)C1CCCCC1`, the inhibition was 13.2% (inactive).
To `COc1ccc(-c2noc(Cn3ccc4cccnc43)n2)cc1` belongs 81.3% (active).
To `O=C(COc1ccc(F)cc1)NCc1csc(Br)c1` belongs -34.9% (inactive); to `Cc1cccc(SC2CCN(c3nncc(-c4ccccc4)n3)CC2)c1`, 32.6% (inactive); to `O=C(Nc1ccc(Cl)c(Cl)c1)Nc1cc(C(F)(F)F)c[nH]c1=O`, 9.25% (inactive).
With `O=C(N/N=C(\CC(=O)c1cccs1)C(F)(F)F)c1cccc(Br)c1` the figure was 103% (active); with `Cc1sc2nc(-c3cccnc3)nc(NC(C)C(C)C)c2c1C` (configuration not stated), -13.7% (inactive); with `Cc1nc2cc(NC(=O)C3(C)CCc4c(C)c(O)c(C)c(C)c4O3)ccc2s1` (configuration not stated), 68.5% (active).
